Compounds without any hit were thinned out: in the full panel of roughly 83,000, 20% have a hit.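 96-well plates, one dose, 48 hours. Percent growth reported; active if below 10.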 Calls of active or inactive are those of the source.
Columns and labels:
Test in all cases: NCI-60 one-dose screen, 48 h (100 = growth as untreated, 0 = no growth, -100 = all killed)
Details in all cases: 10 µM unless noted
[1] = tested on: SR leukemia
[2] = tested on: RPMI-8226 leukemia
[3] = tested on: OVCAR-8 ovarian
[4] = tested on: OVCAR-5 ovarian
[5] = tested on: OVCAR-4 ovarian
[6] = tested on: SK-OV-3 ovarian
[7] = tested on: IGROV1 ovarian
[8] = tested on: OVCAR-3 ovarian
[9] = tested on: HS 578T breast
[10] = tested on: NCI/ADR-RES ovarian

Measured: growth

Cc1ccccc1N=C(N)Nc1ccccc1C (tested in a mixture with another compound)
inactive: [1] 49.6% | [2] 46.6% | [3] 73.7% | [4] 91.6% | [5] 82.2% | [6] 98.5% | [7] 62.6% | [8] 78.8% | [9] 111% | [10] 79.3%

Cc1cc2cccnc2c2ncccc12
inactive: [2] 13.4% | [3] 13% | [4] 45.6% | [5] 14.4% | [7] 29.1% | [8] 33.8% | [9] 61.3% | [10] 11.2%
active: [1] 6.21% | [6] 1.57%

CCCCCCCCCCCC[n+]1ccc2ccccc2c1
inactive: [9] 15.1% | [10] 54.2%
active: [1] -29.7% | [2] -53.7% | [3] -37% | [4] 7.35% | [5] -17.2% | [6] -26.2% | [7] -51.9% | [8] -70.3%

c1ccc(C2NCCNC2c2ccccc2)cc1 (stereo not given)
inactive: [1] 98.1% | [2] 108% | [3] 101% | [4] 99.3% | [5] 116% | [6] 113% | [7] 102% | [8] 113% | [9] 104% | [10] 109%

O=C1c2ccccc2C(=O)c2c(O)c(Cl)cc(O)c21
active: [8] -17.9%
inactive: [1] 62% | [2] 96.4% | [3] 58.2% | [4] 92.6% | [5] 84.3% | [6] 99.5% | [7] 81.1% | [9] 106% | [10] 93.7%

CCCCCC/C=C1\CCC(CN2CCCC2)C1=O (stereo not given)
inactive: [1] 43.5% | [3] 106% | [4] 135% | [5] 109% | [6] 110% | [7] 113% | [8] 103% | [9] 96.3% | [10] 105%
active: [2] -12.2%

O=C1/C(=C/c2ccccn2)CCc2ccccc21
inactive: [1] 51.2% | [2] 14.6% | [3] 109% | [4] 108% | [5] 104% | [6] 86.6% | [7] 114% | [8] 109% | [9] 98.1% | [10] 106%

O=C(O)c1cccc2cccc(-c3c4ccc(=O)c(O)c-4oc4c(O)c(O)ccc34)c12
inactive: [1] 83.6% | [2] 123% | [3] 100% | [4] 97.5% | [5] 97.4% | [6] 90.1% | [7] 101% | [8] 93.5% | [9] 99.5% | [10] 96.7%

O=C1c2ccccc2Cc2cccc(Cl)c21
inactive: [1] 64.1% | [2] 106% | [3] 108% | [4] 93.9% | [5] 108% | [6] 98% | [7] 88.7% | [8] 108% | [9] 112% | [10] 96%

C=C(C(N)=O)C(N)C(=O)O (stereo not given)
inactive: [1] 83.4% | [2] 104% | [3] 108% | [4] 113% | [5] 115% | [6] 112% | [7] 99.8% | [8] 105% | [9] 114% | [10] 112%

OC(c1cc(-c2ccc(Cl)cc2)nc2c(Cl)cccc12)C1CCCCN1 (stereo not given)
active: [1] -39.4% | [2] -17.3% | [3] -75.2% | [4] -70.9% | [5] -85.6% | [6] -73.4% | [7] -73.7% | [8] -95.1% | [9] -47.6% | [10] -70.3%

Cc1cc(=O)oc2cc(O)cc(O)c12
inactive: [1] 106% | [2] 111% | [3] 105% | [4] 96.4% | [5] 104% | [6] 104% | [7] 108% | [8] 99.2% | [9] 106% | [10] 108%

NC1=C(Br)C(=O)c2ncccc2C1=O
active: [1] -27.8% | [2] 0.625% | [4] -49.4% | [5] -89.5% | [7] -5.9% | [8] -11.9% | [9] -13.1% | [10] 9.48%
inactive: [3] 10.3% | [6] 34.9%

CC(C)c1ccc(C(=O)OC2CCCC2)cc1
inactive: [1] 105% | [2] 98.3% | [3] 113% | [4] 101% | [5] 106% | [6] 107% | [7] 103% | [8] 99.3% | [9] 101% | [10] 99.9%
